Test results as given in publication PMC4552634, “A New Set of Chemical Starting Points with Plasmodium falciparum Transmission-Blocking Potential for Antimalarial Drug Discovery” (PLoS ONE, 2015).
About 3,200 (25%) of roughly 13,000 compounds showed an effect of 50% or more. The list shows a part of the results.

Test system: P. falciparum stage V gametocytes
Design: BacTiter-Glo ATP luminescence viability of purified stage V gametocytes in 384-well plates, per cent inhibition versus DMSO
Details: 48 h, 5 µM; inhibitor

In order of falling “% Inhibition” value:
1. CCOc1ccc(-c2cc3nc(C4CCNCC4)c(C(=O)Nc4ccc(C)cc4Cl)cn3n2)cc1 [TCMDC-125296]  121.3%
2. CCc1c(CCNCCCCCCNC(C)Cc2ccc3c(c2CC)OCO3)ccc(OC)c1OC (stereo not shown) [TCMDC-132052]  111%
3. CCc1c(CCNCCCCCCNC(C)(C)Cc2ccc3c(c2CC)OCO3)ccc(OC)c1OC [TCMDC-132055]  110.7%
4. CCOc1ccc(NC(=O)c2cn3nc(-c4ccc(OCC)cc4)cc3nc2C2CCNCC2)cc1 [TCMDC-125277]  105.9%
5. CCc1c(CCNCCCCCCNCCc2ccc3c(c2C)OCO3)ccc2c1OCO2 [TCMDC-132093]  97.88%
6. CCc1c(CCNCCCCCCNCc2ccc3c(c2CC)OCO3)ccc(OC)c1OC [TCMDC-132068]  92.52%
7. Cc1cc(-c2ccc3c(c2)CCN(CCCOc2ccc4c(c2)CCN4C(=O)/C=C/c2ccccc2Cl)CC3)no1 [TCMDC-141470]  81.48%
8. COc1cc2c(cc1OCCN1CCC(N)CC1)N(C(=O)/C=C/c1ccccc1Cl)CC2 [TCMDC-140969]  75.81%
9. O=C1C(C2CCC(c3ccc(Cl)cc3)CC2)=C2OCC3COC2(O3)c2ccccc21 (stereo not shown) [TCMDC-138169]  65.18%
10. CCOc1ccc(Br)cc1/C=C/C(=O)Nc1ccc(C2CCN(C)CC2)cc1 [TCMDC-134194]  61.62%
11. Nc1cnc(C#Cc2cc3ncnc(N(CCN4CCOCC4)c4ccc(OCc5cccc(F)c5)c(Cl)c4)c3s2)cn1 [TCMDC-134752]  42.15%
12. CCCCN(CCCC)CCOc1cc2c(cc1OC)CCN2C(=O)/C=C/c1ccccc1Cl [TCMDC-141328]  30.32%
13. COc1cc2nccc(Nc3cccc(Oc4ccccc4)c3)c2cc1OC.Cl [TCMDC-137216]  29.43%
14. Cc1cnccc1/C=C/c1cccc(OCCCN2CCc3ccc(S(C)(=O)=O)cc3CC2)c1 [TCMDC-135876]  29.22%
15. COc1cc(OC)c(NC(=O)COc2ccc(C)cc2)cc1Cl [TCMDC-123682]  23.04%
16. Cc1cc(Oc2cc(NC(=O)c3sc4ncn(Cc5ccccc5F)c(=O)c4c3C)cc([N+](=O)[O-])c2)ccc1Cl [TCMDC-125704]  16.56%
17. COc1ccc(Br)cc1/C=C/C(=O)Nc1ccc(C2CCN(C)CC2)cc1 [TCMDC-133711]  12.54%
18. O=C(Nc1cccc(-c2cccc(-c3nc4ccc(C(F)(F)F)cc4[nH]3)c2)c1)c1csnn1 [TCMDC-136902]  10.49%
19. COc1cc(NC(=O)N2CCc3cc(OC)c(OCCN4CCCCC4)cc32)cc(C(F)(F)F)c1 [TCMDC-140782]  9.489%
20. CS(=O)(=O)c1ccccc1CNC(=O)c1ccc(-c2ccc(-c3nc4cc(C(F)(F)F)ccc4[nH]3)s2)cc1 [TCMDC-132507]  9.09%
21. CCOc1ccc(NC(=O)c2ccc(CN3CCCN(Cc4cccc(O)c4)CC3)cc2)cc1 [TCMDC-136436]  8.028%
22. Cc1ccc(NC(=O)c2ccc(CN3CCCN(Cc4cccc(O)c4)CC3)cc2)cc1F [TCMDC-136395]  3.853%
23. CNC(=O)COc1ccc(Nc2nnc(-c3ccc(C)c(S(=O)(=O)NCC4CCCO4)c3)c3ccccc23)cc1 (stereo not shown) [TCMDC-125616]  3.105%
24. CCOc1ccc(Br)cc1/C=C/C(=O)Nc1ccc2c(c1)CN(C)CCC2 [TCMDC-133944]  3.1%
25. O=C1COC2(CN1C1CCN(Cc3ccc(O)c(Cl)c3)C1)c1ccccc1-c1ccccc12 (stereo not shown) [TCMDC-136342]  -3.473%
26. Cc1cc2c(cc1Cl)N(C(=O)Nc1cc(F)cc(-c3cncnc3)c1)CC2 [TCMDC-139052]  -4.717%
27. CCOc1ccc(NC(=O)c2cccc(CN3CCCN(Cc4cccc(O)c4)CC3)c2)cc1 [TCMDC-135987]  -4.859%
28. O=C(c1ccc(O)c(-c2cc(Cl)cc(Cl)c2)c1)N1CCCC1 [TCMDC-140161]  -10.57%
29. CC(=O)Nc1ncc(C(=O)Nc2ccc(-c3cccc(-c4nc5ccc(C(F)(F)F)cc5[nH]4)c3)cc2)s1 [TCMDC-136919]  -27.65%
30. COc1ccc2nccc([C@@H](O)CN3CCC(NC(=O)C(c4cc5ccccc5o4)N4CCN(c5ccc(F)cc5)CC4)CC3)c2c1 (stereo partly shown) [TCMDC-140996]  -29.58%
31. COc1ccc(NC(=O)/C=C/c2ccccc2Cl)cc1OCCN1CCC(NC2CC2)CC1 [TCMDC-140756]  -32.57%
32. COc1cc(NC(=O)/C=C/c2ccccc2OC(F)(F)F)cc(OCCN2CCCCC2)c1 [TCMDC-140931]  -34.24%
33. Nc1cccc(CNCc2cccc(-c3ccc(-c4nc5ccccc5[nH]4)s3)c2)c1.O=C(O)C(F)(F)F [TCMDC-132926]  -42.76%
34. O=C(NCc1ccc(F)cc1)Nc1ccc(-c2cccc(-c3nc4ccc(C(F)(F)F)cc4[nH]3)c2)cc1 [TCMDC-133298]  -50.83%
35. CCOc1cc(C)ccc1C1CCN(CCCCNC(=O)c2ccc(-c3ccc(Cl)cn3)cc2)CC1 [TCMDC-138562]  -60.76%
36. Cc1noc(-c2ccc3c(c2)CCN(CCC2CCC(NC(=O)/C=C/c4cccc(Cl)c4)CC2)CC3)n1 (stereo not shown) [TCMDC-139877]  -87.8%
37. Cc1ccccc1C1CCN(C2CCC(NC(=O)/C=C/c3cccc(F)c3F)CC2)CC1 (stereo not shown) [TCMDC-133525]  -91.19%
